The antibiotic and cytotoxicity screens of Wong et al. (2023)
Among all 39,000 compounds or so, about 3,300 (8.5%) were called active. The entries come from a sample that favours actives as a whole.

Test system: HepG2
Assay: cytotoxicity call (relative viability < 0.9)
Conditions: 10 µM

| Compound | cytotoxicity call |
| --- | --- |
| CC(C)NC(=O)N1C[C@H]2[C@H](C(=O)N(C)Cc3ccccn3)CCS(=O)(=O)[C@H]2C1 | inactive |
| Cc1ccccc1S(=O)(=O)N1C[C@H](O)COC[C@@H]2O[C@@H](CC(=O)N3CCC(Cc4ccccc4)CC3)CC[C@H]21 | inactive |
| Cc1noc(C)c1NC(=O)N(C)C[C@@H]1Oc2c(NS(=O)(=O)c3ccccc3)cccc2C(=O)N([C@@H](C)CO)C[C@H]1C | inactive |
| O=C1CN(S(=O)(=O)Cc2ccccc2)C[C@H]2[C@@H](c3ccc(C#Cc4cccc(F)c4)cc3)[C@H](CO)N12 | active |
| Cc1cn([C@H]2C[C@H](F)[C@@H](CO)O2)c(=O)[nH]c1=O | inactive |
| COc1ccc2c3c([nH]c2c1)[C@H](CO)N(C[C@]13CCN(CC1)CC1CCCCC1)C(=O)Nc1c(noc1C)C | inactive |
| COc1cccc(-c2cccc(-c3nc(C(=O)NCC(F)(F)F)cc4c3[C@@H](CCO)N([S@](=O)C(C)(C)C)C4)c2)c1 | inactive |
| CC(=O)N1[C@H](CO)[C@@H](c2ccccc2)[C@H]1CNC(=O)CN1CCOCC1 | inactive |
| C[C@H](CO)N1C[C@H](C)[C@H](CN(C)S(C)(=O)=O)Oc2ccc(NC(=O)CCN3CCOCC3)cc2CC1=O | inactive |
| COc1ccccc1S(=O)(=O)N[C@H]1CC[C@H](CCNC(=O)C2CC2)O[C@@H]1CO | inactive |
| CC1=NCCC2c3ccc(O)cc3NC12 (stereo unspecified) | active |
| O=C(NCC[C@H]1CC[C@H](NS(=O)(=O)c2cccc(F)c2)[C@H](CO)O1)C1CC1 | inactive |
| N=C(N)SCCN1C(=O)c2ccccc2C1=O | inactive |
| O=C(NCO)c1ccc([N+](=O)[O-])cc1 | inactive |
| C[C@H](CO)N1C[C@H](C)[C@@H](CN(C)C(=O)Cc2cccnc2)Oc2cc(C#CC3(O)CCCC3)ccc2S1(=O)=O | inactive |
| C=CCC[C@H](Cc1ccc(F)cc1)C(=O)OC[C@@H](NC(=O)[C@@H](CC=C)CC(=O)N(CCO)Cc1ccccc1)c1ccccc1 | inactive |
| C[C@H](CO)N1C[C@H](C)[C@H](CN(C)CC2CCCCC2)OCCCC[C@H](C)Oc2ccc(NC(=O)Nc3ccc4c(c3)OCO4)cc2C1=O | active |
| C[C@@H]1CCCCO[C@@H](CN(C)S(=O)(=O)c2ccc(Cl)cc2)[C@H](C)CN([C@@H](C)CO)C(=O)c2cc(NC(=O)Nc3ccc(C(F)(F)F)cc3)ccc2O1 | inactive |
| O=C1OCCN/C1=C/C(=O)c1ccccc1 | active |
| COc1ccc([C@H]([C@@H](O)Cc2ccccc2)N(CC#C[C@@H](O)c2ccccc2)[C@@H](Cc2ccccc2)C(OC)OC)cc1 | inactive |
| COC(=O)N/N=C/c1ccc([N+](=O)[O-])o1 | inactive |

| Compound | cytotoxicity call |
| --- | --- |
| O=C(CCCCCNC(=O)OC[C@H]1C(=O)O[C@@H](Cc2ccccc2)[C@H]2[C@H]3C(=CC(=O)[C@@H]3C3CC3)CN21)NO | inactive |
| Cc1noc(C)c1NC(=O)N(C)C[C@@H]1Oc2ccc(NC(=O)CCN3CCOCC3)cc2CC(=O)N([C@H](C)CO)C[C@@H]1C | inactive |
| COC(=O)c1c2oc(c1C(=O)OC)C(=O)N[C@@H](Cc1ccccc1)Cn1cc(nn1)[C@H](Cc1ccccc1)NC(=O)N[C@@H](CO)CC2 | inactive |
| Cc1ccc(S(=O)(=O)N(C)C[C@H]2OCCCC[C@@H](C)Oc3ccc(NC(=O)C4CCCCC4)cc3C(=O)N([C@@H](C)CO)C[C@H]2C)cc1 | inactive |
| C[C@@H]1CCCCO[C@@H](CN(C)Cc2ccc3c(c2)OCO3)[C@H](C)CN([C@H](C)CO)C(=O)c2cc(NC(=O)c3ccccc3)ccc2O1 | inactive |
| O=C(C1CC1)N1CCCN(C(=O)C2CC2)CC1 | inactive |
| COc1ccc(S(=O)(=O)N2C[C@@H](O)COC[C@H]3O[C@@H](CC(=O)NCc4ccc(Cl)c(Cl)c4)CC[C@@H]32)cc1 | active |
| N#Cc1ccc(CN)cc1 | inactive |
| C[C@@H]1CN([C@@H](C)CO)C(=O)Cc2cc(NC(=O)Nc3ccc(C(F)(F)F)cc3)ccc2O[C@H]1CN(C)Cc1ccc(Cl)c(Cl)c1 | active |
| O=C1N[C@@H](Cc2ccccc2)C(=O)N2[C@@H]1C[C@@H](C(=O)NCc1ccc(F)cc1)[C@H]2c1cccc(OCCO)c1 | inactive |
| Cn1c(=O)c2c(nc(N3CCCCC3)n2CCN)n(C)c1=O | inactive |
| C[C@H](CO)N1C[C@H](C)[C@H](CN(C)C(=O)Nc2ccccc2)OCCCC[C@H](C)Oc2ccc(NC(=O)NC3CCCCC3)cc2C1=O | inactive |
| C[C@@H]1CN([C@H](C)CO)C(=O)Cc2cc(NC(=O)CCCCCC(=O)Nc3ccccc3N)ccc2O[C@H]1CN(C)Cc1ccc(Oc2ccccc2)cc1 | inactive |
| C[C@@H]1CN([C@H](C)CO)C(=O)Cc2cc(NC(=O)Nc3ccc(C(F)(F)F)cc3)ccc2O[C@H]1CN(C)Cc1ccc(Cl)c(Cl)c1 | inactive |
| C[C@H]1CN([C@@H](C)CO)C(=O)Cc2cc(NS(=O)(=O)c3ccccc3)ccc2O[C@@H]1CN(C)S(=O)(=O)c1ccc(F)cc1 | inactive |
| CN1CCN(C(=O)C[C@@H]2C=C[C@@H](NC(=O)Cc3ccccn3)[C@H](CO)O2)CC1 | inactive |
| CCOC(=O)N[C@H]1CCS(=O)(=O)C1 | inactive |
| COc1ccccc1S(=O)(=O)N(C)C[C@@H]1Oc2cc(C#CCC(C)C)ccc2S(=O)(=O)N([C@@H](C)CO)C[C@H]1C | inactive |
| Nc1ccn([C@@H]2O[C@H](CO)[C@H](O)[C@@H]2O)c(=O)n1 | inactive |
| C[C@H]1CN([C@@H](C)CO)C(=O)c2cccc(NS(=O)(=O)c3ccc(F)cc3)c2O[C@H]1CN(C)C(=O)Nc1ccc(C(F)(F)F)cc1 | inactive |
| O=C(CCCCCCC(=O)Nc1ccc([C@H]2C[C@H](c3ccccc3)O[C@H](c3ccc(Oc4ccccc4)cc3)O2)cc1)NO | inactive |

| Compound | cytotoxicity call |
| --- | --- |
| COc1ccc(S(=O)(=O)N(C)C[C@@H]2Oc3ncc(-c4cccc(OC)c4)cc3C(=O)N([C@H](C)CO)C[C@@H]2C)cc1 | inactive |
| COc1oc(C(=O)NC2CCCCC2)c(-c2ccc(Cl)cc2)c1S(=O)(=O)c1ccc(Cl)cc1 | inactive |
| CC(C)NC(=O)N(C)C[C@@H]1OCc2cn(nn2)CCCC(=O)N([C@@H](C)CO)C[C@H]1C | inactive |
| C[C@H](CO)N1C[C@H](C)[C@H](CN(C)CC2CCCCC2)Oc2c(NC(=O)c3cnccn3)cccc2C1=O | inactive |
| CC[C@@H](O[Si](C#C[Si](C(C)C)(C(C)C)C(C)C)(C(C)C)C(C)C)c1cn([C@H](CO)Cc2ccccc2)nn1 | inactive |
| OCCn1cncn1 | inactive |
| C[C@@H]1CN([C@H](C)CO)C(=O)Cc2cc(NS(=O)(=O)c3cccs3)ccc2O[C@@H]1CN(C)Cc1ccc(Oc2ccccc2)cc1 | active |
| CCN(CC)CCNC(=O)c1cc(Br)c(N)cc1OC | inactive |
| CCS(=O)(=O)Nc1ccc2c(c1)C(=O)N(C)[C@H]1CC[C@@H](CC(=O)NCc3ccccc3F)O[C@H]1CO2 | inactive |
| Cc1noc(C)c1NC(=O)Nc1ccc2c(c1)CC(=O)N([C@H](C)CO)C[C@@H](C)[C@H](CN(C)Cc1ccc(C(=O)Nc3ccccc3N)cc1)O2 | inactive |
| Cc1noc(C)c1S(=O)(=O)Nc1ccc2c(c1)C(=O)N([C@@H](C)CO)C[C@H](C)[C@H](CN(C)S(=O)(=O)c1ccccc1)O2 | inactive |
| COc1ccc2c3c([nH]c2c1)[C@H](CO)N(C[C@]13CCN(CC1)Cc1cc(on1)-c1ccccc1)C(=O)Nc1ccc(cc1)F | inactive |
| C[C@H]1CCCCO[C@@H](CN(C)S(=O)(=O)c2cccs2)[C@@H](C)CN([C@@H](C)CO)C(=O)c2cc(NC(=O)Nc3ccc(F)cc3)ccc2O1 | active |
| C[C@H]1CCCCO[C@H](CN(C)Cc2ccccc2)[C@@H](C)CN([C@@H](C)CO)C(=O)c2cc(NC(=O)NC3CCCCC3)ccc2O1 | active |
| CO[C@H]1O[C@H](CO)[C@@H](OC(=O)Nc2ccccc2)[C@@H]2OC(=O)[C@H](Cc3cccc(Br)c3)C/C=C/C[C@@H](Cc3cccc(Br)c3)C(=O)O[C@@H]12 | inactive |
| C[C@@H]1CN([C@@H](C)CO)C(=O)c2cccc(NS(=O)(=O)c3cn(C)cn3)c2O[C@@H]1CN(C)S(C)(=O)=O | inactive |
| C[C@@H]1CCCCO[C@@H](CN(C)C(=O)CCC(F)(F)F)[C@@H](C)CN([C@H](C)CO)C(=O)c2cc(NC(=O)Nc3ccccc3)ccc2O1 | inactive |
| C[C@H](CO)N1C[C@H](C)[C@H](CN(C)S(=O)(=O)c2cccs2)Oc2ccc(NC(=O)c3ccncc3)cc2C1=O | inactive |
| Cc1noc(C)c1NC(=O)N(C)C[C@H]1Oc2ccc(NS(C)(=O)=O)cc2C(=O)N([C@@H](C)CO)C[C@H]1C | inactive |
